Results on nine molecules are retold here after PubChem BioAssay (NCI).

Structures are written as SMILES. The panel holds about 83,000 compounds, 20% with a hit somewhere; the sample as a whole holds those more often.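 Cell lines were cultured in 96-well plates, exposed to a single compound concentration, and assessed for percent growth 48 hours later.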 Unmarked numbers belong to inactive results. The source made the active and inactive calls. The calls were made as follows: active = growth percent below 10; inactive = the rest.

Some test systems named below: NCI-H23 lung; NCI-H226 lung; NCI-H322M lung; HOP-62 NSCLC; NCI-H460 lung; NCI-H522 lung; A549/ATCC NSCLC; 786-0 renal; COLO 205 colon; DU-145 prostate; K-562 leukemia; MALME-3M melanoma; MDA-MB-231 breast; RXF 393 renal; SF-268 CNS; SF-295 CNS; SF-539 CNS; UACC-257 melanoma; M14 melanoma; HOP-92 NSCLC.
What all share (assay): NCI-60 one-dose screen, 48 h (100 = growth as untreated, 0 = no growth, -100 = all killed)
Conditions in all cases: 10 µM unless noted

On to `OC(c1cc2ccc(C(F)(F)F)cc2c2cc(C(F)(F)F)ccc12)C1CCCCN1` (stereo not given), for which the growth is -95.8% (active) in the assay on NCI-H23 lung; -71.4% (active) with NCI-H226 lung; -91.5% (active) in the assay on NCI-H322M lung; -100% (active) in the assay with HOP-62 NSCLC; -100% (active) in the assay with NCI-H460 lung; -87.7% (active) in the assay with NCI-H522 lung. Further, the growth is -97% (active) with A549/ATCC NSCLC; -85% (active) with 786-0 renal; -100% (active) with COLO 205 colon; -99.3% (active) in the assay with DU-145 prostate; -95% (active) with K-562 leukemia; -72.6% (active) with MALME-3M melanoma. Besides, the growth in the assay with MDA-MB-231 breast was -79.1% (active); in the assay on RXF 393 renal, -79.6% (active); in the assay with SF-268 CNS it was -81.7% (active); in the assay with SF-295 CNS, -96% (active); in the assay on SF-539 CNS, -88.1% (active); with UACC-257 melanoma it was -86.4% (active). In addition, the growth in the assay on M14 melanoma was -85.2% (active).

Take `S=c1[nH]c2cc(Cl)ccc2s1`: the growth with NCI-H23 lung is 105%; with NCI-H226 lung, 91.4%; in the assay with NCI-H322M lung it was 94.4%; in the assay on HOP-62 NSCLC, 98.1%; with NCI-H460 lung it was 118%; in the assay with HOP-92 NSCLC, 68.4%. In addition, the growth in the assay on A549/ATCC NSCLC is 108%; in the assay with 786-0 renal, 107%; in the assay with COLO 205 colon, 92.9%; in the assay with DU-145 prostate, 104%; in the assay on K-562 leukemia it was 111%; in the assay with MALME-3M melanoma, 102%. The growth is 99.9% in the assay on MDA-MB-231 breast; 121% in the assay on RXF 393 renal; 94.2% with SF-268 CNS; 103% in the assay with SF-295 CNS; 100% with SF-539 CNS; 108% in the assay on UACC-257 melanoma. In addition, the growth in the assay on M14 melanoma was 108%.

For `CC(C)(C)c1ccc(CCO)cc1`, the growth is 97.5% in the assay with NCI-H23 lung; 91.8% with NCI-H226 lung; 84.5% with NCI-H322M lung; 97.5% in the assay on HOP-62 NSCLC; 109% in the assay with NCI-H460 lung; 85.4% in the assay with NCI-H522 lung. Besides, the growth was 103% in the assay on A549/ATCC NSCLC; 98.2% in the assay on 786-0 renal; 110% in the assay on COLO 205 colon; 114% in the assay with DU-145 prostate; 91.3% in the assay on K-562 leukemia; 82.5% in the assay with MALME-3M melanoma. The growth in the assay on MDA-MB-231 breast is 102%; in the assay with RXF 393 renal it was 117%; in the assay on SF-268 CNS, 104%; with SF-295 CNS, 88.7%; in the assay with SF-539 CNS, 88.6%; in the assay with UACC-257 melanoma, 97.2%. Besides, the growth with M14 melanoma was 104%.

As for `Nc1nc2ncc(CNc3ccc(C(=O)NC(CCC(=O)NC(CCC(=O)NC(CCC(=O)NC(CCC(=O)NC(CCC(=O)O)C(=O)O)C(=O)O)C(=O)O)C(=O)O)C(=O)O)cc3)nc2c(=O)[nH]1` (stereo not given), the growth was 101% in the assay on NCI-H23 lung; 113% with NCI-H226 lung; 97.5% in the assay with NCI-H322M lung; 100% in the assay with HOP-62 NSCLC; 120% with NCI-H460 lung; 96.9% with NCI-H522 lung. Besides, the growth in the assay with A549/ATCC NSCLC is 104%; in the assay with 786-0 renal it was 105%; in the assay on COLO 205 colon, 113%; in the assay with DU-145 prostate, 108%; with K-562 leukemia it was 97.4%; in the assay with MALME-3M melanoma it was 90.3%. Further, the growth with RXF 393 renal was 112%; in the assay with SF-268 CNS, 105%; in the assay on SF-295 CNS it was 106%; in the assay on SF-539 CNS, 99.8%; in the assay with UACC-257 melanoma, 105%; with M14 melanoma, 107%.

As to `O=[N+]([O-])CC(O)c1ccccc1` (stereo not given), the growth in the assay on NCI-H23 lung is 93.1%; in the assay with NCI-H226 lung, 97.9%; with NCI-H322M lung, 118%; in the assay with HOP-62 NSCLC, 100%; in the assay on NCI-H460 lung, 101%; in the assay with NCI-H522 lung, 97.3%. In addition, the growth is 80.3% in the assay with 786-0 renal; 113% in the assay with COLO 205 colon; 109% in the assay on DU-145 prostate; 99.4% with K-562 leukemia; 122% with MALME-3M melanoma; 87.6% in the assay on MDA-MB-231 breast. Moreover, the growth in the assay on RXF 393 renal was 112%; with SF-268 CNS it was 100%; in the assay on SF-295 CNS, 113%; in the assay on SF-539 CNS, 103%; in the assay on UACC-257 melanoma, 88.7%; with M14 melanoma it was 97.6%.

`CN(C)c1ccc(/C=C/c2sc3ccc4ccccc4c3[n+]2C)cc1`: the growth with NCI-H23 lung was -25.9% (active); in the assay on NCI-H226 lung it was -29.4% (active); in the assay with NCI-H322M lung, -10.5% (active); with HOP-62 NSCLC it was -73.3% (active); with NCI-H460 lung, -40.9% (active); in the assay on A549/ATCC NSCLC, -14% (active). For the same molecule, the growth is -90.8% (active) in the assay with 786-0 renal; -85.8% (active) in the assay on COLO 205 colon; -40% (active) with DU-145 prostate; 0.148% (active) with K-562 leukemia; -48.8% (active) in the assay with MALME-3M melanoma; -61.5% (active) in the assay with MDA-MB-231 breast. In addition, the growth in the assay with RXF 393 renal is -95.1% (active); with SF-268 CNS, -65.1% (active); with SF-295 CNS, -35.4% (active); in the assay on SF-539 CNS it was -54.6% (active); with UACC-257 melanoma it was -48.7% (active); in the assay on M14 melanoma, -76.5% (active).

Consider `CCNc1nnnn1CC`, for which the growth was 107% in the assay on NCI-H23 lung; 102% with NCI-H226 lung; 105% in the assay on NCI-H322M lung; 110% in the assay on HOP-62 NSCLC; 106% with NCI-H460 lung; 106% in the assay with NCI-H522 lung. For the same molecule, the growth is 113% in the assay on A549/ATCC NSCLC; 109% in the assay on COLO 205 colon; 109% in the assay with DU-145 prostate; 109% with K-562 leukemia; 116% with MALME-3M melanoma; 103% in the assay with MDA-MB-231 breast. Moreover, the growth with RXF 393 renal was 106%; in the assay on SF-268 CNS, 106%; in the assay with SF-295 CNS, 103%; in the assay on SF-539 CNS, 103%; in the assay on UACC-257 melanoma it was 116%; with M14 melanoma, 104%.

For the molecule `CCC(=O)c1cc([N+](=O)[O-])c(Br)s1`, the growth is 93.4% with NCI-H23 lung; 99.1% with NCI-H226 lung; 101% with NCI-H322M lung; 101% in the assay on HOP-62 NSCLC; 108% in the assay with NCI-H460 lung; 105% with A549/ATCC NSCLC. The growth with 786-0 renal is 109%; in the assay with COLO 205 colon, 11.5%; in the assay with DU-145 prostate, 105%; in the assay on K-562 leukemia it was 44.5%; with MALME-3M melanoma, 90.5%; in the assay on MDA-MB-231 breast, 103%. For the same molecule, the growth in the assay on RXF 393 renal is 91%; with SF-268 CNS, 96.6%; in the assay on SF-295 CNS, 103%; in the assay on SF-539 CNS, 88.5%; with UACC-257 melanoma, 96.5%; in the assay with M14 melanoma, 71.6%.

For `CCCCCCCCCCCC1N=C(N)N=C(N)N1c1cccc(Br)c1` (stereo not given), the growth with NCI-H23 lung is 6.58% (active); in the assay with NCI-H226 lung, 39.1%; in the assay on NCI-H322M lung it was 54.4%; in the assay on HOP-62 NSCLC, -8.64% (active); in the assay with NCI-H460 lung it was -58.4% (active); in the assay on A549/ATCC NSCLC, 21.7%. Further, the growth with 786-0 renal was 4.98% (active); in the assay with COLO 205 colon, -77.3% (active); in the assay with DU-145 prostate it was 17.7%; in the assay on K-562 leukemia, -20.1% (active); in the assay with MALME-3M melanoma, 76%; with MDA-MB-231 breast it was -48.1% (active). Also, the growth with RXF 393 renal is -32.1% (active); in the assay on SF-268 CNS, 8.27% (active); in the assay with SF-295 CNS, 18.9%; with SF-539 CNS, 12%; in the assay with UACC-257 melanoma, 61.3%; with M14 melanoma, 11.4%.
